# According to paper PMC4336329 (PLoS ONE, 2015):
# The whole screen tested about 310,000 compounds, of which about 14,000 (4.5%) showed an effect of 50% or more. The effect is printed as a negative number. This is one part of a sample in which strong results are shown more often than they occur.
# Target: human ether-à-go-go-related gene (hERG) potassium channel (human, UniProt Q12809)
# Experiment: primary screen, population patch clamp on CHO cells stably expressing hERG; higher = less effect of the substance
# 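Further: peak tail current of the secondary pulse compared with the same well before compound.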
# Sequence of human ether-à-go-go-related gene (hERG) potassium channel (Q12809 whole entry, looked up): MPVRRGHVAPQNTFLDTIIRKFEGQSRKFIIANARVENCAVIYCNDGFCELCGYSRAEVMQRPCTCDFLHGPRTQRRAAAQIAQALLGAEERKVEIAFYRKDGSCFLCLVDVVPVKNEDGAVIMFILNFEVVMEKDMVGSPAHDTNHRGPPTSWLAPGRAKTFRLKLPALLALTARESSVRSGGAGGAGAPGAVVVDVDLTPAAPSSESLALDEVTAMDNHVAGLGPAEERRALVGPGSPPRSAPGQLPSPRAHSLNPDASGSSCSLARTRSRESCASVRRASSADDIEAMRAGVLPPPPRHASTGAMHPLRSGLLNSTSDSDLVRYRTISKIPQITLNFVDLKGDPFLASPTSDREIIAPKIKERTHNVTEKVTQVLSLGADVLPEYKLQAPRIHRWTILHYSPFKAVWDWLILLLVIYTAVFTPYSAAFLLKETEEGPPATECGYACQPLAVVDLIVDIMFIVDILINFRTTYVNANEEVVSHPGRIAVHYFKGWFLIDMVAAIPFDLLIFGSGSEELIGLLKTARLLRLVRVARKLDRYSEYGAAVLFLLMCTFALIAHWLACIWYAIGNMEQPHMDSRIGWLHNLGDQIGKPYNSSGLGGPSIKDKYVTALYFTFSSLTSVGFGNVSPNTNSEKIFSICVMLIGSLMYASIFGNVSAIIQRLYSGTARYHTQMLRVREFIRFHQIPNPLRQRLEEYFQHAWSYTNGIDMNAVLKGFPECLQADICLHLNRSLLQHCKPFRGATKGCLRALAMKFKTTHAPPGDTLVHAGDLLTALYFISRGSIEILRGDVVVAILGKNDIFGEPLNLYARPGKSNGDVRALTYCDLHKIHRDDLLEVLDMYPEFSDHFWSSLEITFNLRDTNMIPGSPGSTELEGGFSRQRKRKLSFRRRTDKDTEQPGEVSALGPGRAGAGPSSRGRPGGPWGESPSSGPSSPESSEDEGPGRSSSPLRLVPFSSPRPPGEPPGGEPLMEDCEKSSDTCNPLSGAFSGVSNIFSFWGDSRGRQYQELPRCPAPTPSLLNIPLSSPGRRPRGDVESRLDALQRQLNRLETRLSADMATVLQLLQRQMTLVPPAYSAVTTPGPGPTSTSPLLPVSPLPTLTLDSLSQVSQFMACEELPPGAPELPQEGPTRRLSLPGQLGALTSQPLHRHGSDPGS
row,SMILES,"hERG current change (%, negative = inhibition) at 10uM [%]"
1,COc1ccc(-c2noc(CN(C)S(=O)(=O)c3ccc(Cl)cc3)n2)cc1OC,-9.85
2,CC(C)c1nnc(NC(=O)C2CCCN2C(=O)Nc2cccc(Cl)c2)s1 (stereo not drawn),-18
3,Oc1cccc(CCC2CCCCN2Cc2cn[nH]c2-c2ccc3c(c2)OCO3)c1 (stereo not drawn),-66.2
4,COc1cccc(CC(=O)OCC(=O)NC2(C#N)CCCCC2)c1,16.5
5,CCN(CC(O)COc1ccc(OCC(O)CN(CC)C2CCCCC2)cc1)C1CCCCC1 (stereo not drawn),22.2
6,CCOC(=O)c1c(NC(C)=O)sc2c(OC)c(Br)ccc12,2.16
7,Brc1ccc(OCc2nc(-c3ccccn3)n[nH]2)cc1,-3.04
8,COc1ccccc1N1CCN(/N=C/c2ccc(C(=O)O)cc2)CC1,16.3
9,Cc1cc(C)cc(NC(=O)CN2CCN(C(=O)C3CCCO3)CC2)c1 (stereo not drawn),7.51
10,CCC(C(=O)NCc1cccs1)n1nc(C)n2c(cc3occc32)c1=O (stereo not drawn),0.0905
11,O=C(CCl)Nc1nc(-c2ccco2)c(-c2ccco2)s1,-10.1
12,CC1CCN(c2nc(NCc3ccco3)nc(N)c2[N+](=O)[O-])CC1,-11.9
13,N#Cc1ccc(CSc2nnc(-c3ccncc3)n2CCc2ccccc2)cc1,-74.1
14,COc1ccc(CCNC(=O)C2CC3Cn4c(nc5cc(C)c(C)cc54)C3N2C)cc1 (stereo not drawn),-31.4
15,Cc1cc(C)n2nc(C(=O)Nc3ccc(S(=O)(=O)N(C)C)cc3)nc2n1,-2.93
16,CC1CC(C)CN(C(=O)CCCn2c(=O)c3cccn3c3cccnc32)C1 (stereo not drawn),-11
17,Cc1ccc(CN2CCN(Cc3cccn3-c3ccc(Cl)cn3)CC2CCO)o1 (stereo not drawn),-23.3
18,Cc1cccc(C)c1NC(=O)C1(N(Cc2ccco2)C(=O)CC2NC(=O)NC2=O)CCCCC1 (stereo not drawn),7.25
19,Cl.O=C(COc1ccc(Cl)cc1Cl)NCCCn1ccnc1,-38.6
20,CCOC(=O)C1=C(CN2CCc3ccccc32)NC(=O)NC1c1cccc([N+](=O)[O-])c1 (stereo not drawn),-7.46
21,Clc1nc(CN2CCCCC2)nc2sc3c(c12)CCCC3,-23.1
22,Cc1oc(-c2ccccc2Cl)nc1CS(=O)CC(=O)NC1CC1 (stereo not drawn),7.58
23,COc1c(Cl)cc(C(=O)NN)cc1Cl,0.95

row,SMILES,"hERG current change (%, negative = inhibition) at 10uM [%]"
1,COc1ccc(CCNC(=O)CCS(=O)(=O)c2ccc3c(c2)NC(=O)CO3)cc1OC,14.5
2,CCCOc1ccc(C(=O)OCCN2CCCCC2)c(O)c1.Cl,-58.7
3,COC(=O)n1ccc(C(=O)Nc2ccccc2F)n1,-8.09
4,CC(C)CCNc1nc(N)c([N+](=O)[O-])c(N2CCCCCC2)n1,12.1
5,CC(=O)CSc1ncnc2c1cnn2-c1ccccc1,12.6
6,O=C1N=C(N2CCN(c3ccccc3)CC2)S/C1=C\c1ccco1,-66.1
7,CCN(CC)CCN(C(=O)c1ccc(Br)s1)c1nc2cc3c(cc2s1)OCCO3.Cl,-1.19
8,O=C(CN1CCC(n2nnc3cc(F)ccc32)CC1)NNC(=O)c1ccccc1,-11.9
9,COc1cc(OC)cc(-c2nnc(SCc3c(F)cccc3Cl)o2)c1,0.324
10,CCOC(=O)c1ccc(CC2SC(N)=NC2=O)cc1 (stereo not drawn),2.63
11,CN1CCN(C(=O)c2cn(-c3ccccc3)nc2-c2cccnc2)CC1,-18.4
12,COc1ccc(N(CC(O)CN2C(=O)NC(C)(C)C2=O)S(=O)(=O)c2ccc(C)cc2)cc1 (stereo not drawn),-11.6
13,Cc1ccc(OCC(O)Cn2c(N3CCOCC3)nc3c2c(=O)[nH]c(=O)n3C)cc1 (stereo not drawn),-16.1
14,CC(=O)Nc1ccc(NC(=O)CN2CCN(c3ccccn3)CC2)cc1,13.3
15,COc1cc(CNc2ncc(-c3ccc(Br)cc3)n2C)cc(OC)c1OC.O=C(O)C(=O)O,-49.9
16,CN1CCN(S(=O)(=O)c2cccc(C(=O)N(C)Cc3cccs3)c2)CC1,-7.83
17,CC(=O)Nc1ccc(S(=O)(=O)N2CCN(c3nc4ccccc4n3CC(C)C)CC2)cc1,-30.9
18,CCOC(=O)C1=CN(c2cccc(F)c2)C=C(C(=O)OCC)C1c1cc(OC)c(O)c([N+](=O)[O-])c1,-3.91
19,CCOC(=O)c1c(NC(=O)CSc2nnc(Cc3csc(N)n3)n2C)sc(C)c1C,-51.8
20,Clc1ccc(C2CC(c3ccccc3)Nc3ncnn32)cc1 (stereo not drawn),-64.4
21,CC(=O)N1CCN(Cc2nc3cc(NC(=O)c4cccs4)ccc3n2C)CC1,13.8
22,COc1ccc(/C=C/CN2CCN(CC(C)C)C(CCO)C2)cc1 (stereo not drawn),-52.2
